Assay results published in PubChem BioAssay.
Where “and” joins values, the source holds several entries; their conditions need not be identical. Equal entries are not always repeated. Calls of active or inactive are those of the source. Unless noted, no stated cut-off is given here; in the data, active means parasite load remaining mostly below about 12% (no sharp cut-off); inactive means mostly above about 10%.

Columns and labels:
[1] = P. berghei load reduction in hepatocytes – cell-based, HepG2, luciferase luminescence, HepG2 viability, primary screen (AID 624349);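 further: 100% = mean of DMSO negative control wells on the same plate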; details: P. berghei liver stage in HepG2, luciferase luminescence, concentration not given here; parasite load remaining: stronger effect = lower value; viability: measured here: HepG2 viability without parasites
[2] = Wnt pathway potentiators raising nuclear beta-catenin – imaging, WNT3A-conditioned medium, mouse C2C12, NPC library, primary screen (AID 1117326; in the data active means nuclear beta-catenin stimulation mostly above about 4.2%, no sharp cut-off; inactive means mostly below about 10%; further: reference of the scale not given here); details: stronger effect = higher value
[3] = stimulators of insulin release from INS-1E, primary screen, cell-based, 5 mM glucose, NPC library (AID 1117329;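 active means compound raises insulin release from rat beta cells at 5 mM glucose, no numeric limit stated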; further: reference of the scale not given here); details: rat INS-1E insulin secretion, at 10 µM, stronger effect = higher value
[4] = growth inhibition of GSK3B-pretreated HCT116 cells – cell-based, CellTiter-Glo, 0.2 to 20 µM (AID 1117336;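 active means compounds lowering colon cancer cell viability after pretreatment blocking the GSK3B kinase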); details: HCT116 viability after GSK3B inhibitor, at 20 µM, stronger effect = higher value
[5] = inhibition of endothelial tube formation, primary screen, imaging, VEGF stimulated, CD31 staining, tube area, NPC library (AID 1117340;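 active means compound that reduces growth-factor-driven endothelial tube area in a mixed cell culture, no cutoff stated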); details: VEGF-stimulated ADSC/ECFC co-culture, at 10 µM, stronger effect = higher value
[6] = GLP1 release stimulators, primary, NCI-H716, NPC library (AID 1117341;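 active means compound raises GLP1 secretion from the human gut endocrine cells, with no numeric limit stated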; further: reference of the scale not given here); details: NCI-H716 cells, at 10 µM, stronger effect = higher value
[7] = HCT116 colon cancer cell growth inhibition, primary screen, CellTiter-Glo luminescence, NPC library (AID 1117342;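 active means compounds that lower survival of HCT116 colon cancer cells in the luminescence readout, no numeric limit stated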); details: at 20 µM (top of the series)
[8] = reduced SW480 viability measured with CellTiter-Glo, NPC library, primary (AID 1117343;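 active means compounds that lower viability of the colon cancer cells in the luminescence readout, with no numeric limit stated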); details: CellTiter-Glo luminescence; at 20 µM (top of the series)
[9] = NPC library primary testing for decreased DLD-1 cell viability via CellTiter-Glo (AID 1117346;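 active means compounds that lower survival of DLD-1 colon cancer cells in the luminescence readout, no cutoff given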); details: DLD-1 viability, CellTiter-Glo luminescence; at 20 µM (top of the series)
[10] = target: 6-phosphogluconate dehydrogenase, decarboxylating (Homo sapiens) (UniProt P52209); experiment: inhibition of human phosphogluconate dehydrogenase – biochemical, recombinant enzyme, NADPH absorbance, primary screen (AID 1159550;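 active means at least 20% inhibition of 6-phosphogluconate dehydrogenase activity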); details: recombinant 6PGD, NADPH absorbance 341 nm; at 10 µM; stronger effect = higher value
Chain of 6-phosphogluconate dehydrogenase, decarboxylating (Homo sapiens) (P52209 whole entry, looked up): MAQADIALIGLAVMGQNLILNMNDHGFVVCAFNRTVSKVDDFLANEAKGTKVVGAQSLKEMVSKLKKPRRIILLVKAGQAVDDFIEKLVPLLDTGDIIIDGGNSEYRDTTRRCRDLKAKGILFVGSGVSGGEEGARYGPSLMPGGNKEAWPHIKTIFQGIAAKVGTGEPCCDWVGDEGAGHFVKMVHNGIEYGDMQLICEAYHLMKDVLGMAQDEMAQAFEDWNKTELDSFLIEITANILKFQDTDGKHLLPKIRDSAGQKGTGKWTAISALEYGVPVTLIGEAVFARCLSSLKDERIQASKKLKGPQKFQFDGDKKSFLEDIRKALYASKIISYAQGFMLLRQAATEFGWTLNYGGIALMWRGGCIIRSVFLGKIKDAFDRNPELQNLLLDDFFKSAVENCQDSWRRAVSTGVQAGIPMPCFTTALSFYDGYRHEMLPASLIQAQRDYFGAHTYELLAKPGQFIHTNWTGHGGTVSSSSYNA

SMILES	parasite load remaining [1]	viability [1]	nuclear beta-catenin stimulation ([2]; at 10 µM)	nuclear beta-catenin stimulation ([2]; stimulation, at 2 µM) [%]	insulin secretion stimulation [3]	viability decrease [4]	tube area decrease [5]	GLP1 secretion stimulation [6]	inhibition of viability [7]	viability decrease (inhibition) [8]	viability decrease (inhibition) [9]	inhibition [10]
O=c1oc2c(O)c(O)cc3c(=O)oc4c(O)c(O)cc1c4c23	130% (inactive)	65.1%	-1.4% (inactive)	2.3	-0.1% (inactive)	24.7% (inactive)	58% (active)	-2.3% (inactive)	19.7% (inactive)	75.1% (active)	30.7% (inactive)	-6.65% (inactive)
OC[C@H]1O[C@@H](Oc2ccc(O)cc2)[C@H](O)[C@@H](O)[C@@H]1O	102% (inactive)	72.2%	-2.1% (inactive)	1	-0.6% (inactive)	-2.2% (inactive)	1% (inactive)	-2.9% (inactive)	-1.8% (inactive)	2.3% (active)	-10.8% (inactive)	17.9% (inactive)
Nc1ncnc2c1ncn2[C@@H]1O[C@H](COP(=O)(O)O)[C@@H](O)[C@H]1O	75.5% (inactive) and 87.1% (inactive)	125% and 81%	2.4% (inactive)	3.8	0.05% (inactive)	-14.7% (inactive)	-5.6% (inactive)	4% (inactive)	-14.3% (inactive)	73.2% (active)	-4.1% (inactive)	-8.33% (inactive)
Nc1ccc(S(=O)(=O)Nc2cnc3ccccc3n2)cc1	113% (inactive) and 43.6% (inactive)	98.9% and 97%	-0.3% (inactive)	0.7	1.2% (inactive)	21% (inactive)	-18.5% (inactive)	4.1% (inactive)	0.93% (inactive)	-1% (inactive)	-9.7% (inactive)	10.4% (inactive)
Nc1ccc(S(=O)(=O)Nc2ccccn2)cc1	73.3% (inactive) and 71.4% (inactive) and 46.1% (inactive)	93.8% and 68.3% and 99%	-0.3% (inactive)	1	-2.8% (inactive)	-1.3% (inactive)	7.9% (inactive)	-3.8% (inactive)	-12% (inactive)	17.6% (inactive)	-7.25% (inactive)	4.06% (inactive)
CCOC(=O)c1ccc(N)cc1	108% (inactive) and 105% (inactive) and 49.4% (inactive)	103% and 76.4% and 98.1%	0.3% (inactive)	1.2	-1% (inactive)	5.65% (inactive)	4% (inactive)	-0.6% (inactive)	7.6% (inactive)	87.8% (active)	18.2% (inactive)	-17.7% (inactive)
CC1=C(C(=O)O)N2C(=O)[C@@H](NC(=O)[C@H](N)c3ccc(O)cc3)[C@H]2SC1	116% (inactive) and 83.6% (inactive)	96.4% and 77.7%	1.8% (inactive)	3.3	-0.5% (inactive)	-2.2% (inactive)	-4.7% (inactive)	-0.3% (inactive)	7.3% (inactive)	7.8% (inactive)	7.3% (inactive)	-1.37% (inactive)
CCOC(N)=O	148% (inactive) and 51.2% (inactive)	85% and 96.6%	2.6% (inactive)	7.1	0.8% (inactive)	-12.6% (inactive)	14.2% (inactive)	-2.3% (inactive)	3.77% (inactive)	5.1% (inactive)	-11.6% (inactive)	-22.6% (inactive)
CCOC(=O)n1ccn(C)c1=S	106% (inactive) and 140% (inactive) and 85.8% (inactive)	108% and 84.5% and 77.4%	0.6% (inactive)	-0.4	0.6% (inactive)	-40.3% (inactive)	10.6% (inactive)	0.3% (inactive)	-5.63% (inactive)	6.5% (inactive)	5.3% (inactive)	2.95% (inactive)
O=C(OCc1ccccc1)c1ccccc1	82.1% (inactive) and 33.8% (inactive)	68.9% and 89.1%	0.4% (inactive)	2.2	0.7% (inactive)	-5.3% (inactive)	5.6% (inactive)	-2.6% (inactive)	10.4% (inactive)	-12.6% (inactive)	-9.1% (inactive)	-0.0939% (inactive)
CCN1CCCC(OC(=O)C(c2ccccc2)c2ccccc2)C1 (centres undefined)	78.7% (inactive) and 105% (inactive) and 40.1% (inactive)	75.6% and 65.9% and 85.9%	0.6% (inactive)	2.6	133% (active)	3.4% (inactive)	18.5% (inactive)	1.3% (inactive)	68.8% (active)	71.6% (active)	46.5% (inactive)	-9.18% (inactive)
O=C(O)c1cn(-c2ccc(F)cc2)c2cc(N3CCNCC3)c(F)cc2c1=O	63.8% (inactive) and 65.5% (inactive) and 24.1% (inactive)	92.7% and 132% and 71%	0.8% (inactive)	2.8	0.8% (inactive)	28.3% (inactive)	-4.3% (inactive)	-2.6% (inactive)	29.7% (inactive)	-14.9% (inactive)	-10.5% (inactive)	0.148% (inactive)
